Measurements reported in PubChem BioAssay AID1508622 (National Center for Advancing Translational Sciences (NCATS), 2021).
Activity calls are given as the source filed them. Calls follow the shape of the dose curve; as a rule, active = well fitted activation curve with a large enough effect; inconclusive = small, poorly fitted or top-dose-only effect; inactive = no such curve, though single readings can be large or run the other way.

experiment: Confirmatory qHTS for Identification of Small Molecule Activators of Huntingtin-Antisense Promoter Activity; conditions: HEK293 HTT-AS promoter firefly luciferase reporter, 24 h; series mostly up to 57.5 µM
Description: Assay Provider: Russell L. Margolis M.D.
Department Neurology, Johns Hopkins University School of Medicine, Baltimore, MD
Huntington's Disease (HD) is a neurodegenerative disorder caused by a CAG repeat expansion in exon 1 of huntingtin (HTT). While there are currently no disease-modifying treatments for HD, recent efforts have focused on development of nucleotide-based therapeutics to lower HTT expression. As an alternative to siRNA or oligonucleotide methods, we hypothesized that suppression of HTT expression might be accomplished by small molecules that either (1) directly decrease HTT expression by suppressing HTT promoter activity or (2) indirectly decrease HTT expression by increasing the promoter activity of HTT-AS, the gene antisense to HTT that appears to inhibit expression of HTT.
We developed and employed a high throughput screen for modifiers of HTT and HTT-AS promoter activity using luminescent reporter HEK293 cells; of the 52,041 compounds tested, we identified 898 replicable hits. We used a rigorous stepwise approach to assess compound toxicity and the capacity of the compounds to specifically lower huntingtin protein in 5 different cell lines, including HEK293 cells, HD lymphoblastoid cells, mouse primary neurons, HD iPSCs differentiated into cortical-like neurons, and HD hESCs. We found no compounds which were able to lower huntingtin without lowering cell viability in all assays, though the potential efficacy of a few compounds at non-toxic doses could not be excluded.
SEQUENCE No. (1, 2, 3, etc.); […] (e.g., Cells, Incubation, Reagent, etc.); VALUE and DESCRIPTION.
1; Reagent; 4 uL; 2,500 Hek293 luciferase reporter cells per wells
3; Compound; 23 nL; Control inhibitor / compound library
5; Reagent; 2.5 uL; Firefly Luc reagent; Dual-Glo Luciferase Reporter Assay System (Promega)
6; Time; 10 min; room temperature incubation
7; Detection; Luminescence; FLuc
NOTES (numbers refer to sequence above)
1; High-throughput screening, measuring luminescence from a Hek293 luciferase reporter, was performed in 1,536 well white-walled tissue-culture treated plates. 2,500 cells were plated in 4 uL of Opti-MEM per well using a Multidrop Combi Reagent Dispenser (ThermoFisher).
2; Assay plates were cultured for 24 hours.
3; Control inhibitor (PTC124; final concentration of 50 uM) and compound library (at final concentrations of 460 nM - 57.5 uM) were added to the assay plate using the Kalypsis Pintool Robotic System equipped with 1536 pinheads.
4; Cells were then incubated for 24 hours at 37C prior to luminescence measurements.
5; In all cases, luminescence was measured using the Dual-Glo Luciferase Reporter Assay System (Promega) following the manufacturer's instructions.
6; Room temperature incubation.
7; Luminescence signal was obtained using the PerkinElmer ViewLux plate reader. Results were normalized to vehicle control (0% activity) and zero RLU (-100% activity).

Potency, inactive:
COc1cccc(NC(=O)c2oc3ccc(S(=O)(=O)N4CCCCCC4)cc3c2C)c1
Cc1ccc(C(=O)NCc2ccc3c(c2)CCN3C(=O)c2ccc(C)cc2)cc1
COc1ccc(Cn2c(CO)cnc2SCc2ccc(F)cc2)cc1
COc1ccc(OC2CCN(S(=O)(=O)c3ccc(OC)cc3)CC2)cc1
COc1cc(C2CC(=O)c3c([nH]c(C(=O)OCc4ccc(C)cc4)c3C)C2)cc(OC)c1OC (stereo not given)
O=C(CSc1nccn1Cc1ccc(F)cc1)Nc1nc2ccccc2s1
COc1ccc(S(=O)(=O)c2cc3cc(C(C)(C)C)cc(O)c3oc2=O)cc1
CCOC(=O)C1=C(CN(C)Cc2ccccc2)NC(=O)NC1c1ccc(OC)cc1 (stereo not given)
CCCCCNS(=O)(=O)c1ccc(N2CCCCS2(=O)=O)cc1
COc1ccc(C(=O)N2CCC(c3nc4ccccc4s3)CC2)cc1Cl
Cc1cc(C)c(S(=O)(=O)NCCc2sc3nc(-c4ccc(F)cc4)nn3c2C)c(C)c1
O=C(Nc1cccc(Cl)c1)c1ccc(F)c(S(=O)(=O)N2CCC3(CC2)OCCO3)c1
Cc1noc2ncnc(NCc3cccc(Cl)c3)c12
Cc1ccc(CN2CCSc3ccc(C(=O)NCC(C)c4ccccc4)cc32)cc1 (stereo not given)
CCCS(=O)(=O)NCCc1sc2nc(-c3ccc(F)cc3)nn2c1C
Cc1c(Cl)ccc2sc(N3CCN(C(=O)CCS(=O)(=O)c4ccc(F)cc4)CC3)nc12
COc1ccc2[nH]cc(CCNC(=O)c3cnn(-c4ccc(C)cc4)c3C3CCN(C(=O)OC(C)(C)C)CC3)c2c1
FC(F)(F)c1cccc(N2CCN(c3nc4ccccc4n4cnnc34)CC2)c1
COc1ccc(CCNc2ncnc3onc(C)c23)c(OC)c1
C[n+]1cc2c3c(ccc2c2ccc4cc5c(cc4c21)OCO5)OCO3
CC(=O)Nc1cccc(NC(=O)Cc2csc(COc3cccc(C)c3)n2)c1
Cc1cccc(C)c1NC(=O)c1ccc2nc(CCc3ccccc3)oc2c1
C#C[C@]1(O)CC[C@H]2[C@H]3CCc4cc(OC)ccc4[C@H]3CC[C@@]21C
CCn1c(CN2CCCCC2)nc2cc(NC(=O)c3ccc([N+](=O)[O-])cc3)ccc21
COc1ccc(CNC(=O)Nc2ccc3c(c2)N(C)C(=O)c2ccccc2S3)cc1OC
COc1ccc(-n2c(=O)[nH]c3cc(C(=O)NCCc4ccc(Cl)cc4)ccc3c2=O)cc1OC
Cc1ccccc1NC(=O)c1sc2nc3c(cc2c1N)CN(Cc1ccccc1)CC3
CCc1ccc(NC(=O)c2ccc(F)c(S(=O)(=O)NCCc3ccc(OC)c(OC)c3)c2)cc1
O=C(c1ccc2c(c1)CCN2S(=O)(=O)c1ccc(Cl)cc1)N1CCN(c2ccc(F)cc2)CC1
CCOC(=O)c1ccc(N2C(=O)c3[nH]nc(-c4ccccc4)c3C2c2cccs2)cc1 (stereo not given)
CCCN(C(=O)COc1cc(=O)n(CC)c2ccccc12)c1ccc(C(C)C)cc1
CCc1cccc(NC(=O)CSc2nc3ccsc3c(=O)n2CC)c1
CCOc1ccc(CCNC(=O)c2cc3c(-c4cccc(OC)c4)nn(C)c3s2)cc1OCC
CCc1c(C)sc2c1CCN(Cc1ccccc1F)C2c1ccccc1 (stereo not given)
O=C(C1CCC1)N1CCCc2cc(S(=O)(=O)N3CCN(c4ccccc4)CC3)ccc21
CCCN(c1ccccc1CC)S(=O)(=O)c1ccc2c(c1)CC(C)N2C(=O)C1CC1 (stereo not given)
Cc1cccc(Cn2c(SCc3ccc(C(=O)N4CCCCCC4)cc3)nc3ccncc32)c1
COc1ccc(CCNC(=O)c2ccc3c(c2)CCN3S(=O)(=O)c2ccc(C)cc2)cc1OC
COc1ccc(CCNc2nc3c(c(=O)n(C)c(=O)n3C)n2Cc2ccc(F)cc2)cc1OC
COc1ccc(-c2nc(N3CCOCC3)c3sc(CN(C)c4ncc(C(=O)NO)cn4)cc3n2)cn1
